# KB-V1 MDR tox: KB-V1 MDR subline cytotoxicity; KB-V1 MDR cells viability, CellTiter-Glo, 72 h; Potency, µM (top dose mostly 46.1 µM), most hits filed as cytotoxic; 3.4% of 400,000 active; note: % is set by controls: 0 for no effect and ±100 for the full control effect; nearly all actives have a fitted effect of over 60% in size
#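 Readout: CellTiter-Glo luminescence, 10 min after addition. Cells: KB-V1 MDR subline, 72 h at 37 degrees C with compound. Analysis: corrected, normalized data fitted to concentration-effect curves.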
# HT1080NT lethal: kills 2HG-producing HT-1080-NT fibrosarcoma cells; 1.6% of 360,000 active; HT-1080-NT fibrosarcoma viability, CellTiter-Glo ATP luminescence, 48 h; Potency, µM (doses to about 46.1 µM), for inactives: at the top dose activity, negative = less viability, hits mostly cytotoxic;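 note: NT is the 2HG producing partner of a matched IDH1 knockdown line; 0% = DMSO-treated cells and -100% = media-only wells without cells; nearly all actives have a fitted effect of over 55% in size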
#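 HT-1080-NT fibrosarcoma cells (2HG-overproducing), 750 cells/well in RPMI with 5% FBS, dosed after 2 h and incubated 48 h at 37C. CellTiter-Glo luminescence normalized to DMSO and no-cell wells; concentration-response curves fitted and classed.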
# MCF10A rereplic: DNA re-replication induction in MCF 10a cells; MCF 10A DNA re-replication, Hoechst nuclear intensity, 48 h; Potency, µM (titrated, usually from 46.1 µM), for inactives: at the highest dose activity, positive = re-replication, usual class: activators; 2.9% of 350,000 active; note: % of control where 0% means no effect; nearly all actives have a fitted effect of over 50% in size
# KB-3-1 tox: KB-3-1 parental cell cytotoxicity. AID 1347075. KB-3-1 viability, CellTiter-Glo ATP luminescence, 72 h. Potency, µM (highest dose often 46.1 µM), actives largely listed as cytotoxic. 1.4% of 400,000 active; note: % is set by controls: 0 for no effect and ±100 for the full control effect; nearly all actives have a fitted effect of over 60% in size
#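 Cells are dispensed, compounds pinned in, plates held at 37 °C for 72 h, then CellTiter-Glo is added and luminescence read after 10 minutes. Cell line: parental KB-3-1 in phenol-red-free DMEM, 10% FBS.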
# SW480 rereplic: DNA re-replication induction in SW480 cells; SW480 DNA re-replication, Hoechst DNA content imaging, 48 h; Potency, µM (titrated, usually from 46.1 µM), without a hit: top-dose re-replication activation, hits mostly activators; 1.8% of 340,000 active; note: % of control where 0% means no effect; nearly all actives have a fitted effect of over 55% in size
#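 Image-based read-out: total Hoechst fluorescence of nuclei (405 nm excitation, 500-530 nm emission), with hits raising the fraction of high-intensity nuclei. SW480 colon cells incubated 48 hr with compounds at 37 C.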
# HT1080 IDH1KD tx: kills HT-1080 cells with IDH1 knockdown; Potency, µM (titrated, usually from 46.1 µM), for the others: at the top dose activity, negative = toxicity, most hits filed as cytotoxic; HT-1080 IDH1 knockdown viability, ATP luminescence, 48 h; 2% of 360,000 active;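 note: 0% = DMSO wells and -100% = cell-free medium wells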
#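 HT-1080-IDH1KD cells (IDH1 knocked down), 750/well in RPMI with 5% FBS, treated with compound 48 h at 37 degrees C. Viability by CellTiter-Glo luminescence, normalised to DMSO and no-cell wells; concentration-response curves classed.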
# The depositor's hits bear a star; i = inactive; ? = inconclusive; nt = no result given; [ ] = another dose, or the depositor's remark. Sampled rows, rich in hits. Any-hit rate of the full collection: about 7.9%. Calls come from the whole dose curve; as a rule, active = well fitted curve in the direction sought with a large enough effect; inconclusive = small, poorly fitted or top-dose-only effect, or another doubt; inactive = no such curve, though single readings can be large; an effect the other way counts as inactive or inconclusive. Potency is the fitted concentration of half-maximal effect.
SMILES,KB-V1 MDR tox,HT1080NT lethal,MCF10A rereplic,KB-3-1 tox,SW480 rereplic,HT1080 IDH1KD tx
COC(=O)CCN1CCC(c2cc(-c3cccc(C(F)(F)F)c3)n[nH]2)CC1,i,-2.8%,5.1%,i,3.6%,17.0%
COc1ccc(-c2csc(-c3c(N)c(C(=O)c4ccccc4)n4ccccc34)n2)cc1OC,i,nt,nt,i,nt,nt
C=CCc1c(C)c(C#N)c2nc3ccccc3n2c1N1CCCCC1,i,1.6%,13.0%,?,?,-1.5%
COc1ccc(CNc2cc(C)nc3ccc(OC)cc23)cc1,?,?,?,i,?,14.6µM*
O=C1CN(c2nc(-c3cccs3)nc3sc4c(c23)CCCC4)CCN1,?,?,?,i,3.3%,13µM*
CCOC(=O)c1c2c(n(-c3ccc(OC)cc3)c1C)C(=O)C(=O)c1ccccc1-2,?,14.6µM*,3.26µM*,?,5.8µM*,8.2µM*
O=C(NCC1CC1)c1ccc2nc(-c3ccoc3)c(-c3ccoc3)nc2c1,i,nt,nt,i,nt,nt
CC(=O)OC1=CN(Cc2ccccc2)S(=O)(=O)c2ccccc21,i,nt,nt,i,nt,nt
OC[C@@H]1[C@@H](c2ccc(Cl)cc2)C(c2ccc(F)cc2)=NN1c1ccccc1,i,?,1.84µM*,i,4.11µM*,?
COc1ccc(-c2cc(C)no2)cc1S(=O)(=O)N(C)c1ccc(C)cc1,8.2µM*,?,7.31µM*,?,-4.8%,?
COc1ccc(Cl)cc1NC(=O)c1cc(S(=O)(=O)N2CCC(C)CC2)cn1C,i,nt,nt,i,nt,nt
O=C(N/N=C/C1=Cc2ccccc2OC1)c1ccncc1,i,5.4%,?,i,18.4µM*,3.0%
CCN(c1ccccc1)C1SC(=O)N(c2ccccc2)C1=O (stereo not given),nt,12.2%,nt,nt,nt,18.2%
COc1ccccc1C(CCNCc1ccccc1)c1ccc(OC(C)C)cc1 (stereo not given),i,?,18.4µM*,?,?,?
CCN(CC)C(=O)C(c1ccccc1)S(=O)(=O)N1CCOCC1 (stereo not given),i,-0.4%,nt,i,nt,?
COc1ccccc1N1CCN(/N=C/c2cccc(Cl)c2)CC1,i,8.8%,?,i,-48.5%,4.1%
N#C/C(=C\c1ccc([N+](=O)[O-])o1)c1nc2ccccc2[nH]1,i,5.8µM*,3.66µM*,13µM*,?,5.8µM*
COc1ccccc1NS(=O)(=O)c1cc(NC(=O)COc2ccccc2F)ccc1N1CCOCC1,4.61µM*,2.8%,0.0%,i,-0.3%,1.7%
COc1ccc(/C=C/c2ccnc3ccccc23)cc1,i,nt,nt,i,nt,nt
CC(C)(C)OC(=O)N[C@@H](C(=O)OC(C)(C)C)c1ccc2ccccc2c1,i,7.5%,-10.7%,i,-87.0%,5.7%
CC(=O)N(C(C)=O)N1C(=O)c2cccc3c(N4CCOCC4)ccc(c23)C1=O,i,-5.2%,1.6%,i,?,-5.4%
COc1cc(C(=O)N2CCC2(C)C(=O)NC(C)C)cc(OC)c1OC (stereo not given),i,?,nt,i,nt,22.0%
CN(C)S(=O)(=O)c1ccccc1C#N,i,0.6%,19.1%,i,-6.1%,13.9%[9.24 µM]
COc1ccc(C(=O)N2CCCC(c3cc(C(=O)NCc4ccccc4)no3)C2)cc1 (stereo not given),i,10.7%,nt,i,nt,14.4%
CCN(CC)C(=O)c1sc2nc(-c3ccc(OC)cc3)cn2c1C,3.66µM*,-1.4%,0.0%,i,-0.6%,0.5%
Cc1ccc(C)c(N2CCN(S(=O)(=O)c3c(C)noc3/C=C/N(C)C)CC2)c1,?,-7.0%,20.6µM*,?,4.3%,5.3%
Cc1[nH]cnc1C(=O)N/N=C/c1c(Cl)cccc1Cl,20.6µM*,?,4.2%,16.4µM*,-0.3%,?
CCN1C(=O)c2cccc3c(S(=O)(=O)NCc4ccccc4)ccc1c23,i,-5.7%[9.24 µM],16.4µM*,i,?,-3.7%
Cc1nc(Nc2ccc(Cl)cc2Cl)sc1C(=O)Nc1ccccc1,?,18.0%,-6.4%,i,2.9%,26.3%
O=C(Nc1ccc(Nc2ccccc2)cc1)c1cc([N+](=O)[O-])ccc1Cl,i,?,4.1%,i,-4.3%,18.4µM*
